PubChem BioAssay (EPA / NIEHS)
Activity calls are given as the source filed them. The calls were made as follows: active = hit-call score of the fitted dose curve at least 0.9, where 1 is the maximum; inactive = score below 0.9.

Legend:
[1] = molecular target: Bile acid receptor (Homo sapiens) (UniProt Q96RI1); assay: ATG_IR1_CIS: Attagene CIS-FACTORIAL HepG2 Assay for human Nuclear Receptor Subfamily 1 Group H Member 4 (NR1H4), IR1 submotif (AID 2282946); settings: IR1 reporter transcription, actives raise or lower the signal
Bile acid receptor (Homo sapiens), sequence (Q96RI1 whole entry, looked up): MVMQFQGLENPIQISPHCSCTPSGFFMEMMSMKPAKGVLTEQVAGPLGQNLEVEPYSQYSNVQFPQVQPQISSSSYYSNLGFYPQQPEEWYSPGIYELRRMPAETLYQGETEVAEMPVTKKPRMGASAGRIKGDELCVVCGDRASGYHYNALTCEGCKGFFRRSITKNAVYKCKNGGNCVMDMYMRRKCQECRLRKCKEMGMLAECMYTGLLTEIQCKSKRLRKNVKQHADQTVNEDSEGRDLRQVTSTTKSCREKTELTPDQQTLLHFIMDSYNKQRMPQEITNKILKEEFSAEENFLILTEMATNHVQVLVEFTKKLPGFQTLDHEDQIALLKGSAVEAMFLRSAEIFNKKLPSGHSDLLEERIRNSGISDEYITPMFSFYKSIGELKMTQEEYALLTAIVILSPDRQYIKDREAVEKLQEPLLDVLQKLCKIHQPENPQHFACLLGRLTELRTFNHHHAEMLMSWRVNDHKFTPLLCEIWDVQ
In short: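 Transient MRTU transfection, HepG2; 24 h dosing; RNA → RT-PCR → 6-FAM primer extension → HpaI digest → capillary electrophoresis fluorescence. Gain/loss of signal fitted relative to DMSO.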

[2] = ATG_ISRE_CIS: Attagene CIS-FACTORIAL HepG2 Assay for human Interferon Regulatory Factor 1 (IRF1) binding to an Interferon-Stimulated Response Element (ISRE) (AID 2282948); settings: HepG2 ISRE cis-reporter (Attagene), mRNA transcription readout; actives raise or lower the signal
In short: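 HepG2 cells transiently transfected with multiplexed cis-promoter reporter units; after 24 h compound exposure, reporter mRNA quantified by RT-PCR, FAM labelling, HpaI digestion and capillary electrophoresis. Bidirectional fit versus DMSO baseline.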

[3] = ATG_M_32_CIS: Attagene CIS-FACTORIAL HepG2 Assay for M32 Transcription Factor (Internal Marker) (AID 2282949); settings: HepG2 Attagene cis-factorial M32 reporter, mRNA; actives raise or lower the signal;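 also: background control marker of the multiplexed CIS panel rather than a real target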
In short: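 Internal background marker read-out: RT-PCR/capillary electrophoresis fluorescence of reporter transcripts from transiently transfected HepG2 cells after 24 h chemical exposure. Activity fitted bidirectionally relative to DMSO negative control.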

[4] = ATG_M_06_CIS: Attagene CIS-FACTORIAL HepG2 Assay for M06 Transcription Factor (Internal Marker) (AID 2282950); settings: HepG2 Attagene CIS-FACTORIAL M06 internal marker reporter; actives raise or lower the signal
In short: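 HepG2 cells transiently transfected with cis-regulated multiple reporter transcription units were exposed to chemical for 24 h; reporter mRNA was quantified by RT-PCR, 6-FAM primer labelling, HpaI digestion and capillary electrophoresis, fitted bidirectionally against DMSO.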

[5] = molecular target: Hypoxia-inducible factor 1-alpha (Homo sapiens) (UniProt Q16665); assay: ATG_HIF1a_CIS: Attagene CIS-FACTORIAL HepG2 Assay for human Hypoxia Inducible Factor 1 (HIF1A) (AID 2282951); settings: HepG2 Attagene cis-factorial HIF1a reporter transcription; actives raise or lower the signal
Hypoxia-inducible factor 1-alpha (Homo sapiens), sequence (Q16665 whole entry, looked up): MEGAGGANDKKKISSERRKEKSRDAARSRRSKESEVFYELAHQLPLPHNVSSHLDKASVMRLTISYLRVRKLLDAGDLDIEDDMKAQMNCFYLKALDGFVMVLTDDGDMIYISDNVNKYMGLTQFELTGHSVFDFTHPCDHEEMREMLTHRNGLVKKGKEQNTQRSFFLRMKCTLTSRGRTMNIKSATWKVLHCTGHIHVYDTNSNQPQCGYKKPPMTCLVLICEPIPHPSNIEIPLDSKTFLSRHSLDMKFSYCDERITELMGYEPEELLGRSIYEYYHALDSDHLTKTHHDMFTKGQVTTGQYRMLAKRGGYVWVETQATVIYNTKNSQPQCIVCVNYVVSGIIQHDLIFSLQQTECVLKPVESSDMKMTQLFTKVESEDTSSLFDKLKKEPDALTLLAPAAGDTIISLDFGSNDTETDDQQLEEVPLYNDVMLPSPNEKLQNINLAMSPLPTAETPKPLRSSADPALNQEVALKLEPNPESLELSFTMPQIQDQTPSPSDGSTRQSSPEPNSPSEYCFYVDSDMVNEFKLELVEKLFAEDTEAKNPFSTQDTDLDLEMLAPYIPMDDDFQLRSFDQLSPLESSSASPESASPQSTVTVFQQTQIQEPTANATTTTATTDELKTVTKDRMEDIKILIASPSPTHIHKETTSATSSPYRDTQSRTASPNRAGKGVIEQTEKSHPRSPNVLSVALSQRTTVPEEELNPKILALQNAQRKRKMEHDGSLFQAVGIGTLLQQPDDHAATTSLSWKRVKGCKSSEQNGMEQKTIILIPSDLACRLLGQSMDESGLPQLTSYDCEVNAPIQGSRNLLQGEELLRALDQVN
In short: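 HepG2, transient cis-reporter library, 24 h dosing. RNA → RT (oligo dT) → PCR → 6-FAM primer extension → HpaI → CE. Bidirectional curve fit vs DMSO.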

[6] = molecular target: Hepatocyte nuclear factor 6 (Homo sapiens) (UniProt Q9UBC0); assay: ATG_HNF6_CIS: Attagene CIS-FACTORIAL HepG2 Assay for human Hepatocyte Nuclear Factor 6 (HNF6) (AID 2282952); settings: HepG2 Attagene cis-factorial HNF6 reporter transcription; actives raise or lower the signal
Hepatocyte nuclear factor 6 (Homo sapiens), sequence (Q9UBC0 whole entry, looked up): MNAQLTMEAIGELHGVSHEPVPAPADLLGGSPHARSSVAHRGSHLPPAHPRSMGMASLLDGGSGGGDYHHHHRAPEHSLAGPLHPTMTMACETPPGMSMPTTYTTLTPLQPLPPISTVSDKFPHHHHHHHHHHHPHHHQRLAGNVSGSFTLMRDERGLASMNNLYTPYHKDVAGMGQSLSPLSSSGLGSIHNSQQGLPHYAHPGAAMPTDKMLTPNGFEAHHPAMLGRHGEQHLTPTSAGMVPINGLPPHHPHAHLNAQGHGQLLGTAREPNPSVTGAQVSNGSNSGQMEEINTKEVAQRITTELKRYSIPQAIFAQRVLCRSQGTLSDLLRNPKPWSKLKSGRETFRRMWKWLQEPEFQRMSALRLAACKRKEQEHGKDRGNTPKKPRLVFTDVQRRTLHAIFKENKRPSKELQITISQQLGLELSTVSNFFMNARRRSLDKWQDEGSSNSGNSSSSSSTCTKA
In short: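 HepG2 cells transiently transfected with cis-element-driven multiple reporter transcription units, dosed 24 h; reporter mRNA quantified by RT-PCR, FAM primer extension, HpaI digestion and capillary electrophoresis; bidirectional fit versus DMSO baseline.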

[7] = molecular target: Heat shock factor protein 1 (Homo sapiens) (UniProt Q00613); assay: ATG_HSE_CIS: Attagene CIS-FACTORIAL HepG2 Assay for human Heat Shock Transcription Factor 1 (HSE) (AID 2282953); settings: HepG2 HSE cis-reporter, Attagene RNA transcription; actives raise or lower the signal
Heat shock factor protein 1 (Homo sapiens), sequence (Q00613 whole entry, looked up): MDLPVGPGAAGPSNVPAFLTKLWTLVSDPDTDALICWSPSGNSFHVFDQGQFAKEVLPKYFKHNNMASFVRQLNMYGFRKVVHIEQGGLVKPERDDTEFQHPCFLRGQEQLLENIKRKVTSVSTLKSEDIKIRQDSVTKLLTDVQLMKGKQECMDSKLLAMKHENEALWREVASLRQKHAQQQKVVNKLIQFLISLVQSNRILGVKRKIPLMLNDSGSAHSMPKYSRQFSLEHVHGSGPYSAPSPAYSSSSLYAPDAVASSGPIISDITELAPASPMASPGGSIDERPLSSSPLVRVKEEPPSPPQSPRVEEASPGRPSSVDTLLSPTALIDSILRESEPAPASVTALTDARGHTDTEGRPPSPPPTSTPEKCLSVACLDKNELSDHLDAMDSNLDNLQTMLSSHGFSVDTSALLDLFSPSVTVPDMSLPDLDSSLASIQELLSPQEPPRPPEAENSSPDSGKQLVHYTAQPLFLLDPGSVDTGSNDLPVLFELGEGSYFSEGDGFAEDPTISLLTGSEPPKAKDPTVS
In short: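 HepG2 cells transiently transfected with multiple reporter transcription units under cis-regulatory promoter control, measuring endogenous transcription factor activity. After 24 h chemical exposure, reporter mRNA quantified by RT-PCR, fluorescent labelling, HpaI digestion and capillary electrophoresis; bidirectional fit versus DMSO.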

[8] = ATG_MRE_CIS: Attagene CIS-FACTORIAL HepG2 Assay for human Metal Responsive Element (MRE) (AID 2282954); settings: HepG2 MRE cis-reporter transcription, Attagene multiplex; actives raise or lower the signal
In short: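 HepG2 cells transiently transfected with multiple cis-element reporter units measure endogenous MTF1-driven transcription. After 24 h compound exposure, reporter mRNA is quantified by RT-PCR with 6-FAM labelling, HpaI digestion and capillary electrophoresis; bidirectional fits versus DMSO.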

[9] = ATG_PBREM_CIS: Attagene CIS-FACTORIAL HepG2 Assay for human Phenobarbital-responsive Enhancer Module (PBREM) (AID 2282955); settings: HepG2 PBREM cis-reporter, Attagene multiplexed transcription; actives raise or lower the signal
In short: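 HepG2, transient MRTU transfection, 24 h dosing; RNA → oligo(dT) RT → PCR → 6-FAM extension → HpaI → CE. Bidirectional fit vs DMSO.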

[10] = ATG_GRE_CIS: Attagene CIS-FACTORIAL HepG2 Assay for human Glucocorticoid Response Elements (GRE) (AID 2282947); settings: HepG2 GRE cis-reporter, Attagene multiplex mRNA; actives raise or lower the signal
In short: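 HepG2 cells transiently transfected with multiple cis-promoter reporter units measure endogenous TF activity; 24 h compound exposure. Reporter mRNA quantified by RT-PCR, FAM labelling, HpaI digestion and capillary electrophoresis; bidirectional fit vs DMSO baseline.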

Measured: AC50

O=Nc1ccc(Nc2ccccc2)cc1
active: [1] 13.7 µM | [2] 25.4 µM | [5] 33.4 µM | [6] 25.2 µM | [7] 27.8 µM | [8] 20 µM | [9] 59.3 µM
inactive: [3] | [4]

CCCCCCCCCOC(C)=O
not listed: [2]
inactive: all other assays above

c1ccc(CCCc2ccccn2)cc1
active: [8] 81.5 µM | [9] 67 µM
not listed: [3] | [10]
inactive: all other assays above

CCCCCCCCCCCCCC(=O)O
inactive: [1] | [10] | [2] | [4] | [6] | [9]

CC(=O)Nc1ccccc1O
not listed: [10]
inactive: all other assays above

CCCC/C=C\CCCCCCCCCC=O
not listed: [8] | [10]
inactive: all other assays above

C=CC(C)(O)CCC=C(C)CCC=C(C)C (stereo not given)
inactive: [1] | [3]
active: [10] 100 µM | [4] 166 µM | [5] 170 µM | [6] 158 µM | [7] 163 µM | [8] 136 µM

OCC(CO)(CO)COCC(CO)(CO)CO
not listed: [10]
inactive: all other assays above

CC(=O)C=CC1=C(C)CCCC1(C)C
not listed: [9] | [10]
inactive: all other assays above

C=C(C)C(=O)OCc1ccccc1
not listed: [7] | [10]
inactive: all other assays above

CC(=O)/C=C/C1=C(C)CCCC1(C)C
not listed: [9] | [10]
inactive: all other assays above

CCN(CC)c1ccc2c(-c3ccccc3C(=O)O)c3ccc(=[N+](CC)CC)cc-3oc2c1
active: [1] 70.4 µM | [2] 59.9 µM | [5] 154 µM | [7] 178 µM | [8] 156 µM
inactive: [3] | [4] | [6] | [9]

CC(c1cc2ccccc2s1)N(O)C(N)=O (stereo not given)
not listed: [1] | [8] | [9]
inactive: all other assays above

CC(C)C1CCC(O)CC1 (stereo not given)
not listed: [1]
inactive: all other assays above

O=C(O)c1cccc([N+](=O)[O-])c1
not listed: [1] | [9]
inactive: all other assays above

CCCCCCCCC=O
not listed: [1]
inactive: all other assays above

CC1(C)[C@H]2CC[C@]1(C)[C@H](O)C2
not listed: [1]
inactive: all other assays above

CC1COc2ccccc2N1C(=O)C(Cl)Cl (stereo not given)
active: [2] 100 µM | [8] 62.1 µM
not listed: [1]
inactive: all other assays above
